# Substitutions are numbered along the chain they refer to. Whole data set: some 24,000 sequences, median “enrichment r” near 0.99, cut for the highest 2% near 3.7. The entries come from a sample that favours the highest values as a whole.
# T1: UNK ZnF1-3 (human, UniProt Q9C0B0 31-174)
# T1 sequence: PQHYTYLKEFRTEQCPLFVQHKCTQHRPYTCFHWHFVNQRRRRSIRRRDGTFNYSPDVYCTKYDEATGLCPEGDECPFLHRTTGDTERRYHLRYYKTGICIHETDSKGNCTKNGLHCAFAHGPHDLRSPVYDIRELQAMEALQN
# B1: 18916218_18916338_822_CDS_ENSMUSG00000020160_ENSMUST00000068264|mouse|control|control (ssRNA)
# RNA: GGGAGUUCUACAGUCCGACGAUCGUGCGGGUACUGAUGCGAGUGCAGAGGAGGCCCGUGGUUCAGGUGGUGGACCGGUUGCAUGGACCUGGCUGCAUGCGGGUCCCCAUACAUCGUGGAGGGGAUGCCUACUCCAUCCAUACCCAACAGAGGAUUGAGCAUCA
# B2: chr11:2981123:2981124:-_ENSG00000205531_ENST00000380542|hu_mus|FALSE|FALSE (ssRNA)
# RNA: GGGAGUUCUACAGUCCGACGAUCCUUGUACGUUUUCGUCAGGACAGGAUUGGUGAAGUAGUCGUUGGGUUCAAAGUGAAACUCUAGCACAAAAGACAUAGGUUGUCCAGGGUCUGAAAACUUCACUUUAAUAUCCUGCAGAUGCAACAGAGGAUUGAGCAUCA
# B3: chr6:155153589:155153590:+_ENSG00000213079_ENST00000417268|hu_hu|motif|central (ssRNA)
# RNA: GGGAGUUCUACAGUCCGACGAUCAGUAACAUUGUCUACGCUUUGUCUUCCAGGAGCUAAAAAAGGUCUUUCUGGUUGACGGAAAAUAUCUCCUGGAGGAAAAGGUCCACGGGGUGGUGGAUGAAGAGCUGAAUCAAGUACCGACAACAGAGGAUUGAGCAUCA
# B4: chr1:161298228:161298229:+_ENSG00000143252_ENST00000367975|hu_hu|motif|central (ssRNA)
# RNA: GGGAGUUCUACAGUCCGACGAUCCAUGGGAAGAGACCAACUGUAGAUAGUAAUGUGGGGAGACAGAGGACGGUUUGAACCGGUAUUCUUAUUCCAGAACCGCUCCAUCUCUUCUUUGGCCGUGGUUCCCAAAGGAACAGCAUUCAACAGAGGAUUGAGCAUCA
# B5: 32561585_32561705_2007_CDS_ENSG00000100852_ENST00000539826|human|control|control (ssRNA)
# RNA: GGGAGUUCUACAGUCCGACGAUCUAGUUCUUGGGCAAGGCCAUCCUUCCCUAAAAUAAAAAGGUUAACUUUAUCUAUAUUGGUACUAUCGUGAUAUAAUCUUAAGCGGCCAUGAUCCAACUGUAAAAGACUACUAGCAAGUAACAACAGAGGAUUGAGCAUCA
# B6: chr3:139076767:139076768:-_ENSG00000184432_ENST00000507777|hu_mus|motif|central (ssRNA)
# RNA: GGGAGUUCUACAGUCCGACGAUCACUUUAAUCAUCCAGAAUAUCUUCAUCCAGAUUAAUGUCUGUUGUGUCAAUAUCCUCGGAUUCCAAGUUAUCCAAAUCAACUUCUAGUUCUAGUAAACUCUUUUCUUCUUUGUGGGUAGUCAACAGAGGAUUGAGCAUCA
# B7: chr10:33190432:33190433:-_ENSG00000150093_ENST00000302278|hu_mus|hu_hu_hu_mus_True|28_68 (ssRNA)
# RNA: GGGAGUUCUACAGUCCGACGAUCUACAUUUUCCAAACCUGCAUGUGAAUAAAACCCUGGCCACAGAGCCCUAAAGCUACCCUACUGUGACUAAGAUGCUGCUGCUGUUGCAUUCAGGUUGCAAAAUCCGCCUGAGUAGGAUUCCAACAGAGGAUUGAGCAUCA
# B8: chr15:100049815:100049816:+_ENSMUSG00000023026_ENSMUST00000100203|mus_mus|motif|central (ssRNA)
# RNA: GGGAGUUCUACAGUCCGACGAUCAAUGAGUUAAUAGAACACUGUCCAGCCAGAUGUUAAAUUUAAAAAUGUAUAUCGGACCGGAUUUCAAAUAAAUAAAAAAACCUUUAUACAUAAUUACACAGUACUAUAGUUUGAAUUGGACAACAGAGGAUUGAGCAUCA
# B9: chr5:38529146:38529147:-_ENSMUSG00000029126_ENSMUST00000031009|mus_mus|FALSE|FALSE (ssRNA)
# RNA: GGGAGUUCUACAGUCCGACGAUCAGAAAAGCUAAAGUAGCCCUGGCUUACCCAAAAUUACAUUUCACUUUGCCCACUGGCUAAUAAAACAAAACAAAACAAAACAAAAAACCCAAACUGCACCUGCAUUCAGGGCUGUACGUGCAACAGAGGAUUGAGCAUCA
# B10: chr5:38529174:38529175:-_ENSMUSG00000029126_ENSMUST00000031009|mus_mus|FALSE|FALSE (ssRNA)
# RNA: GGGAGUUCUACAGUCCGACGAUCGAAAAGCUAAAGUAGCCCUGGCUUACCCAAAAUUACAUUUCACUUUGCCCACUGGCUAAUAAAACAAAACAAAACAAAACAAAAAACCCAAACUGCACCUGCAUUCAGGGCUGUACGUGCCAACAGAGGAUUGAGCAUCA
# B11: chr1:58468927:58468928:-_ENSMUSG00000026034_ENSMUST00000148330|mus_mus|mus_mus_mus_hu_False|18_68 (ssRNA)
# RNA: GGGAGUUCUACAGUCCGACGAUCAAUUACUGAAAAAGAUGUUCAUUACCUUAGCUAUGUACUUAAUUUAAUAAAGCACCCAAACAAAAUAAACAUGGCAAUAUAAAAAUGUUAAGAAAAUAACUUACUGUACAAAAUAACUUACAACAGAGGAUUGAGCAUCA
# B12: chr15:100049815:100049816:+_ENSMUSG00000023026_ENSMUST00000100203|mus_hu|motif|central (ssRNA)
# RNA: GGGAGUUCUACAGUCCGACGAUCAAUGAGUUAAUAGAACACUGUCCAGCCAGAUGUUAAAUUUAAAAACGUAUAUCGGGUCGGACUUCAAAUAAAUAAAAAAACUUUAUACAUAAUUACACAGUACUGUAGUUUGAAUUUGACCAACAGAGGAUUGAGCAUCA
# B13: chr1:58468927:58468928:-_ENSMUSG00000026034_ENSMUST00000148330|mus_mus|mus_mus_mus_hu_False|1_68 (ssRNA)
# RNA: B11 RNA with A118U, A119U, A122C, C123A, U124A, U125A, A126G, U137A, A138G, U142G
# B14: chr1:58468927:58468928:-_ENSMUSG00000026034_ENSMUST00000148330|mus_mus|mus_mus_mus_hu_False|28_68 (ssRNA)
# RNA: GGGAGUUCUACAGUCCGACGAUCAAUUACUGAAAAAGAUGUUCAUUACCUUAGCUAUGUACUUAAUUUAAUAAAGCACCCAAACAAAAUAAACAUGGCAAUAUAAAAAGCUAUACAAUUUACAAAGCUGUACAAAAUAACUUACAACAGAGGAUUGAGCAUCA
# B15: chr1:58468927:58468928:-_ENSMUSG00000026034_ENSMUST00000148330|mus_mus|mus_mus_mus_hu_False|58_68 (ssRNA)
# RNA: B14 RNA with C78U, C80U, C84A, G109U, C110G, A112U, U113A, C115G
# B16: chr1:58468927:58468928:-_ENSMUSG00000026034_ENSMUST00000148330|mus_mus|mus_mus_mus_hu_False|68_68 (ssRNA)
# RNA: B14 RNA with G109U, C110G, A112U, U113A, C115G
# B17: chr15:100049815:100049816:+_ENSMUSG00000023026_ENSMUST00000100203|mus_hu|FALSE|FALSE (ssRNA)
# RNA: B12 RNA with G77U, G78A, G82U, G83A
# Biological target: T1, UNK ZnF1-3
# Experiment: nsRBNS (natural sequence RNA bind-n-seq); RBNS binding buffer (assumed for nsRBNS): 25 mM Tris pH 7.5, 150 mM KCl, 3 mM MgCl2, 0.01% Triton X-100, 500 ug/ml BSA, 20 U/ml SUPERase-In, 4 C; UNK is unkempt and MSI1 is Musashi-1; names of the RNAs are library labels; protein concentration not given here; high values mean tight binding
row,Binder,binding signal [enrichment R]
1,B1,0.98
2,B2,0.872
3,B3,0.663
4,B4,1.08
5,B5,1.31
6,B6,0.449
7,B7,1.01
8,B8,2.23
9,B9,4.49
10,B10,1.5
11,B11,3.68
12,B12,4.96
13,B13,1.68
14,B14,0.868
15,B15,3.76
16,B16,1.87
17,B17,1.95

# — paper PMC12136788
